Drawing on the supplement of paper PMC7156485, this text covers cell number for 34 compounds.

± gives the standard deviation of the averaged measurements.
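Further: TDF denotes transformed human dermal fibroblasts of mesenchymal origin.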

This assay deals with HCC1569. Briefly: cell number relative to DMSO (% of DMSO); higher = more cells (less growth inhibition / toxicity). To be noted: concentration: 10 µM; 24 h. The method in brief:
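In 384-well plates holding 800 HCC1569 or TDF cells per well in RPMI with 10% FBS, compounds were tested at 10 µM for 24 h at 37 °C in triplicate. Fixation used 3.7% formaldehyde. Staining used a rabbit anti-H1.0 antibody with an AlexaFluor 647 secondary, plus DAPI. Each value, H1.0 nuclear intensity or cell number, is a median of replicates shown as percent of the plate control, and HCC1569 values were smoothed for positional effects.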
`CC1CCC2(C(=O)O)CCC3(C)C(=CCC4C5(C)CC(O)C(O)C(C)(CO)C5C(O)CC43C)C2C1C` (centres undefined) [Madecassic acid] returned a cell number of 105.

`OC1c2ccccc2N=C2CCCN21` (centres undefined) [Peganole] had a cell number of 95.

For `COc1ccc(-c2ccc3c(N4CCOCC4)nc(N4CC(C)OC(C)C4)nc3n2)cc1CO` (centres undefined), the cell number is 73.

`CCCCCCCCCCCCCCCCOCC(COP(=O)([O-])OCC[N+](C)(C)C)OC(=O)NC` (centres undefined) yielded a cell number of 103.

In the case of `Cl.Nc1c2c(nc3ccccc13)CCCC2` [9-Amino-1,2,3,4-tetrahydroacridine hydrochloride], the cell number was determined as 105.

`Cl.Nc1nc2ccc(OC(F)(F)F)cc2s1` [Riluzole.HCl] came in with a cell number of 101.

With `C=C1CC2C3C=C(C)C4=CC(=O)CCC4(C)C3CCC2(C)C1(OC(C)=O)C(C)=O` (centres undefined) [Melengestrol Acetate], the cell number is 102.

`O=C(Nc1ccc(S(=O)(=O)Nc2nccs2)cc1)C(c1ccccc1)c1ccccc1`: the cell number worked out at 93.6.

Compound `O=C(O)c1cccnc1C(=O)O` [Quinolinic acid] had a cell number of 106.

Turning to `CCCc1cc(C(N)=S)ccn1` [Prothionamide], the cell number is 106.

Compound `O=c1c(-c2ccc(O)cc2)coc2cc(OC3OC(CO)C(O)C(O)C3O)cc(O)c12` (centres undefined) [Genistin] displayed a cell number of 103.

`CCc1nc(-c2cccc(C)c2)c(-c2ccnc(NC(=O)c3ccccc3)c2)s1` gave a cell number of 88.3.

In turn, `O=C(O)c1cc(=O)c2c(Cl)cc(Cl)cc2[nH]1` [5,7-Dichlorokynurenic acid] gave a cell number of 102.

The compound `Br.CCSC(=N)N` [S-Ethylisothiourea hydrobromide] displayed a cell number of 102.

Regarding `COc1cc(CC2C(=O)OCC2Cc2ccc(OC)c(OC)c2)ccc1O` (centres undefined), the cell number amounted to 80.5.

Turning to `C=C1C(=O)C23C(O)C1CCC2C12COC3(O)C(O)C1C(C)(C)CCC2O` (centres undefined) [Rubescensin A], the cell number is 90.8.

Consider `CCOc1nc(NC(=O)Cc2cc(OC)ccc2OC)cc(N)c1C#N` [JNK Inhibitor VIII], for which the cell number was determined as 97.9.

`O=C1C(SCCO)=C(SCCO)C(=O)c2ccccc21` [2,3-bis[(2-hydroxyethyl)sulfanyl]naphthoquinone]: the cell number was 36.5.

In turn, `c1ccc(CNc2nc(NCc3ccccc3)c3ccccc3n2)cc1` [N~2~,N~4~-dibenzyl-2,4-quinazolinediamine] had a cell number of 33.7.

As for `OCC1OC(n2cnc3c(NC4CCCC4)ncnc32)C(O)C1O` (centres undefined) [N6-Cyclopentyladenosine], the cell number amounted to 99.8.

The compound `COc1nc(C)nc(Cl)c1NC1=NCCN1.Cl` [Moxonidine hydrochloride] showed a cell number of 102.

As to `CCCS(=O)c1ccc2nc(NC(=O)OC)[nH]c2c1` (centres undefined) [Ricobendazole], the cell number was found to be 98.4.

`NC(=O)c1ncn(C2OC(CO)C(O)C2O)n1` (centres undefined) [Ribavirin] displayed a cell number of 97.5 ± 3.

For `COc1cc(OC)c2cc(-c3ccncc3)cnc2c1.Cl.Cl` [5,7-dimethoxy-3-(4-pyridinyl)quinoline dihydrochloride], the cell number was determined as 105.

`CN1CCN(CC(=O)N2c3ccccc3C(=O)Nc3cccnc32)CC1.Cl.Cl` [Pirenzepine dihydrochloride] yielded a cell number of 107.

Compound `COC(=O)C1=C(C)NC(C)=C(C(=O)OCCN(C)Cc2ccccc2)C1c1cccc([N+](=O)[O-])c1.Cl` (centres undefined) [Nicardipine.HCl] showed a cell number of 96.8.

As to `O=c1oc(Cl)c(Cl)c2ccccc12` [3,4-Dichloroisocoumarin], the cell number came out at 103.

Turning to `Br.Br.NC(N)=NCCSSCCN=C(N)N` [Guanidinoethyl disulfide dihydrobromide], the cell number came to 100.

The compound `O=C(O)c1ccc(NC(=O)[C@H](CC2CCCC2)n2cnc(C(F)(F)F)c2)nc1` registered a cell number of 100.

Turning to `Cc1cc(C)c(NC(=O)CC(CC(=O)[O-])c2cccc3ccccc23)c(C(=O)N2CCC3(CCCC3)CC2)c1.[Na+]` (centres undefined), the cell number worked out at 105.

The compound `CC(CCc1ccccc1)NCC(O)c1ccc(O)c(C(N)=O)c1.Cl` (centres undefined) [Labetalol hydrochloride] registered a cell number of 101.

Compound `C=C1NC2(C(=O)COC(C)=O)C(CC3C4CCC5=CC(=O)C=CC5(C)C4C(O)CC32C)O1` (centres undefined) showed a cell number of 96.8.

The compound `CCCCCC(O)C=CC1=C(CCCCCCC(=O)O)C(=O)CC1` (centres undefined) [Prostaglandin B1] returned a cell number of 101 ± 2.6.

`CON=C(C(=O)NC1C(=O)N2C(C(=O)[O-])=C(COC(C)=O)CSC12)c1csc(N)n1.[Na+]` (centres undefined) [Cefotaxime sodium]: the cell number came to 103.
